Assay results reported in PubChem BioAssay (EPA / NIEHS).
Calls of active or inactive are those of the source. Rule for the calls: active = hit-call score of the fitted dose curve at least 0.9, where 1 is the maximum; inactive = score below 0.9.

Experiment: ATG_PXRE_CIS: Attagene CIS-FACTORIAL HepG2 Assay for human Pregnane X Receptor Element (PXRE) (AID 2282957)
Conditions: HepG2 Attagene CIS-FACTORIAL PXRE reporter, mRNA; actives raise or lower the signal
In short: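 HepG2 cells transiently transfected with cis-element-driven multiplexed reporter units; after 24 h chemical exposure, reporter mRNA measured by RT-PCR, 6-FAM labelling, HpaI digestion and capillary electrophoresis. Bidirectional fitting relative to DMSO.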

Row | SMILES | AC50 | outcome
1 | O=S(=O)(c1ccccc1)c1ccccc1 | 20.1 µM (active) | –
2 | CCC(C)c1cc(C(C)(C)C)cc(-n2nc3ccccc3n2)c1O (stereo unspecified) | 4.36 µM (active) | –
3 | CC1(C)C(=O)NC(=O)NC1=O | – | inactive
4 | CC(=O)/C=C/c1ccccc1 | 26.4 µM (active) | –
5 | CCOC(=O)COc1ccc(Cl)cc1Cl | – | inactive
6 | N#CC(c1ccccc1)c1ccccc1 | 11.1 µM (active) | –
7 | C[N+](C)=CCl | – | inactive

Experiment: ATG_PPRE_CIS: Attagene CIS-FACTORIAL HepG2 Assay for human Peroxisome Proliferator-activated Response Element (PPRE) (AID 2282958)
Conditions: HepG2 PPRE cis-element reporter, Attagene transcription factor profiling; actives raise or lower the signal
In short: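 Measured endpoint: PPRE-controlled reporter mRNA, detected by RT-PCR and capillary electrophoresis fluorescence, from transiently transfected HepG2 cells 24 h after dosing. Curves fitted in both directions using DMSO baseline.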

Row | SMILES | outcome | AC50
8 | O=C1C(Cl)=C(Cl)C(=O)C(Cl)=C1Cl | inactive | –
9 | N#CCCCCC#N | inactive | –
10 | CC(C)c1ccc(O)cc1 | inactive | –
11 | C[N+](C)(C)CC(=O)[O-] | inactive | –
12 | CC(C)(c1cc(Cl)c(O)c(Cl)c1)c1cc(Cl)c(O)c(Cl)c1 | inactive | –
13 | O=C(NCNC(=O)NC1C(=O)NC(=O)N1CO)NC1C(=O)NC(=O)N1CO (stereo unspecified) | inactive | –
14 | CC(C)CCCCCCCOP(=O)(Oc1ccccc1)Oc1ccccc1 | inactive | –
15 | C=COCCCl | inactive | –
16 | C=CCN(CC=C)C(=O)C(Cl)Cl | inactive | –
17 | CC[N+](=O)[O-] | inactive | –
18 | CC(Cc1ccc(C(C)(C)C)cc1)CN1C[C@@H](C)O[C@@H](C)C1 (stereo partly specified) | inactive | –
19 | CCOC(=O)N(C)N=O | inactive | –
20 | O=CNC(N1CCN(C(NC=O)C(Cl)(Cl)Cl)CC1)C(Cl)(Cl)Cl (stereo unspecified) | inactive | –
21 | CCC[N+](=O)[O-] | inactive | –
22 | CC(C)C#N | inactive | –
23 | CCCCCc1cc(O)cc(O)c1 | – | 19.8 µM (active)
24 | c1ccc(Nc2ccc3ccccc3c2)cc1 | – | 39.8 µM (active)
25 | CSc1nc(N=[N+]=[N-])nc(NC(C)C)n1 | inactive | –
26 | Cc1ccc(OP(=O)(Oc2ccc(C)cc2)Oc2ccc(C)cc2)cc1 (tested in a mixture with another compound) | inactive | –
27 | ClC1=C(Cl)[C@]2(Cl)[C@@H]3[C@@H](Cl)[C@H](Cl)C[C@@H]3[C@@]1(Cl)C2(Cl)Cl | inactive | –
28 | O=S(=O)(c1ccccc1)c1ccccc1 | inactive | –
29 | CCC(C)c1cc(C(C)(C)C)cc(-n2nc3ccccc3n2)c1O (stereo unspecified) | inactive | –
30 | CC(=O)/C=C/c1ccccc1 | inactive | –
31 | c1ccc(P(c2ccccc2)c2ccccc2)cc1 | inactive | –
32 | N#Cc1cccc(C#N)c1 | inactive | –
33 | O=C1Nc2ccc(Cl)cc2C(c2ccccc2)=NC1O (stereo unspecified) | inactive | –
34 | N#CC(c1ccccc1)c1ccccc1 | inactive | –

Experiment: ATG_RORE_CIS: Attagene CIS-FACTORIAL HepG2 Assay for human RAR-related Orphan Receptor Element (RORE) (AID 2282959)
Conditions: HepG2 Attagene cis-factorial RORE reporter, mRNA; actives raise or lower the signal
In short: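 Transiently transfected HepG2 reporter cells were treated 24 h. Reporter transcripts were detected by RT-PCR and capillary electrophoresis, with bidirectional fitting against DMSO.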

Row | SMILES | outcome | AC50
35 | O=C1C(Cl)=C(Cl)C(=O)C(Cl)=C1Cl | inactive | –
36 | N#CCCCCC#N | inactive | –
37 | CC1CCC(=O)O1 (stereo unspecified) | inactive | –
38 | COc1cc(OC)c(OC)cc1C=O | inactive | –
39 | CC(C)c1ccc(O)cc1 | inactive | –
40 | C[N+](C)(C)CC(=O)[O-] | inactive | –
41 | CC(C)(c1cc(Cl)c(O)c(Cl)c1)c1cc(Cl)c(O)c(Cl)c1 | inactive | –
42 | O=C(NCNC(=O)NC1C(=O)NC(=O)N1CO)NC1C(=O)NC(=O)N1CO (stereo unspecified) | inactive | –
43 | [N-]=[N+]=CC(=O)OC[C@H](N)C(=O)O | inactive | –
44 | COCC(=O)N(c1c(C)cccc1C)N1CCOC1=O | inactive | –
45 | CC(C)CCCCCCCOP(=O)(Oc1ccccc1)Oc1ccccc1 | inactive | –
46 | CCC1CCC(=O)O1 (stereo unspecified) | inactive | –
47 | C=COCCCl | inactive | –
48 | C=CCN(CC=C)C(=O)C(Cl)Cl | inactive | –
49 | CC[N+](=O)[O-] | inactive | –
50 | CC(Cc1ccc(C(C)(C)C)cc1)CN1C[C@@H](C)O[C@@H](C)C1 (stereo partly specified) | inactive | –
51 | [Cl-].[Cl-].[Cl-].[Yb+3] | inactive | –
52 | CCOC(=O)N(C)N=O | inactive | –
53 | O=CNC(N1CCN(C(NC=O)C(Cl)(Cl)Cl)CC1)C(Cl)(Cl)Cl (stereo unspecified) | inactive | –

Row | SMILES | outcome | AC50
54 | CCC[N+](=O)[O-] | inactive | –
55 | CC(C)(O)C#N | inactive | –
56 | CC(C)C#N | inactive | –
57 | S=c1[nH]c2ccccc2[nH]1 | inactive | –
58 | CCCCCc1cc(O)cc(O)c1 | – | 50.4 µM (active)
59 | c1ccc(Nc2ccc3ccccc3c2)cc1 | inactive | –
60 | CSc1nc(N=[N+]=[N-])nc(NC(C)C)n1 | inactive | –
61 | CC=Cc1ccc2c(c1)OCO2 | inactive | –
62 | ClC1=C(Cl)[C@]2(Cl)[C@@H]3[C@@H](Cl)[C@H](Cl)C[C@@H]3[C@@]1(Cl)C2(Cl)Cl | inactive | –
63 | O=S(=O)(c1ccccc1)c1ccccc1 | inactive | –
64 | CCC(C)c1cc(C(C)(C)C)cc(-n2nc3ccccc3n2)c1O (stereo unspecified) | inactive | –
65 | CC1(C)C(=O)NC(=O)NC1=O | inactive | –
66 | CC(=O)/C=C/c1ccccc1 | inactive | –
67 | c1ccc(P(c2ccccc2)c2ccccc2)cc1 | inactive | –
68 | CCOC(=O)COc1ccc(Cl)cc1Cl | inactive | –
69 | N#Cc1cccc(C#N)c1 | inactive | –
70 | O=C1Nc2ccc(Cl)cc2C(c2ccccc2)=NC1O (stereo unspecified) | inactive | –
71 | N#CC(c1ccccc1)c1ccccc1 | inactive | –

Experiment: ATG_Sox_CIS: Attagene CIS-FACTORIAL HepG2 Assay for human SRY-box transcription factor (SOX) (AID 2282960)
Conditions: HepG2 Attagene cis-factorial SOX reporter, mRNA; actives raise or lower the signal
In short: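 Gain- or loss-of-signal endpoint, fitted bidirectionally with DMSO as negative control. Based on reporter mRNA from transfected HepG2 cells harvested 24 h post-treatment and quantified via RT-PCR and capillary electrophoresis.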

Row | SMILES | outcome | AC50
72 | O=C1C(Cl)=C(Cl)C(=O)C(Cl)=C1Cl | inactive | –
73 | N#CCCCCC#N | inactive | –
74 | CC1CCC(=O)O1 (stereo unspecified) | inactive | –
75 | COc1cc(OC)c(OC)cc1C=O | inactive | –
76 | CC(C)c1ccc(O)cc1 | inactive | –
77 | C[N+](C)(C)CC(=O)[O-] | inactive | –
78 | CC(C)(c1cc(Cl)c(O)c(Cl)c1)c1cc(Cl)c(O)c(Cl)c1 | inactive | –
79 | O=C(NCNC(=O)NC1C(=O)NC(=O)N1CO)NC1C(=O)NC(=O)N1CO (stereo unspecified) | inactive | –
80 | [N-]=[N+]=CC(=O)OC[C@H](N)C(=O)O | inactive | –
81 | COCC(=O)N(c1c(C)cccc1C)N1CCOC1=O | inactive | –
82 | CC(C)CCCCCCCOP(=O)(Oc1ccccc1)Oc1ccccc1 | inactive | –
83 | CCC1CCC(=O)O1 (stereo unspecified) | inactive | –
84 | C=COCCCl | inactive | –
85 | C=CCN(CC=C)C(=O)C(Cl)Cl | inactive | –
86 | CC[N+](=O)[O-] | inactive | –
87 | CC(Cc1ccc(C(C)(C)C)cc1)CN1C[C@@H](C)O[C@@H](C)C1 (stereo partly specified) | – | 24.7 µM (active)
88 | [Cl-].[Cl-].[Cl-].[Yb+3] | inactive | –
89 | CCOC(=O)N(C)N=O | inactive | –
90 | O=CNC(N1CCN(C(NC=O)C(Cl)(Cl)Cl)CC1)C(Cl)(Cl)Cl (stereo unspecified) | inactive | –
91 | CCC[N+](=O)[O-] | inactive | –

Row | SMILES | outcome | AC50
92 | CC(C)(O)C#N | inactive | –
93 | CC(C)C#N | inactive | –
94 | S=c1[nH]c2ccccc2[nH]1 | inactive | –
95 | CCCCCc1cc(O)cc(O)c1 | inactive | –
96 | c1ccc(Nc2ccc3ccccc3c2)cc1 | inactive | –
97 | CSc1nc(N=[N+]=[N-])nc(NC(C)C)n1 | inactive | –
98 | CC=Cc1ccc2c(c1)OCO2 | inactive | –
99 | Cc1ccc(OP(=O)(Oc2ccc(C)cc2)Oc2ccc(C)cc2)cc1 (tested in a mixture with another compound) | inactive | –
100 | ClC1=C(Cl)[C@]2(Cl)[C@@H]3[C@@H](Cl)[C@H](Cl)C[C@@H]3[C@@]1(Cl)C2(Cl)Cl | inactive | –
101 | O=S(=O)(c1ccccc1)c1ccccc1 | inactive | –
102 | CCC(C)c1cc(C(C)(C)C)cc(-n2nc3ccccc3n2)c1O (stereo unspecified) | inactive | –
103 | CC1(C)C(=O)NC(=O)NC1=O | inactive | –
104 | CC(=O)/C=C/c1ccccc1 | – | 56.4 µM (active)
105 | c1ccc(P(c2ccccc2)c2ccccc2)cc1 | inactive | –
106 | CCOC(=O)COc1ccc(Cl)cc1Cl | inactive | –
107 | CCN(CC)C(=S)S | inactive | –
108 | N#Cc1cccc(C#N)c1 | inactive | –
109 | O=C1Nc2ccc(Cl)cc2C(c2ccccc2)=NC1O (stereo unspecified) | inactive | –
110 | N#CC(c1ccccc1)c1ccccc1 | inactive | –
111 | C[N+](C)=CCl | inactive | –
